The nature of assay [1]: qHTS assay for small molecule agonists of the p53 signaling pathway (AID 651631; calls by dose curve; further: nearly all actives have a fitted effect of over 15% in size). The procedure, abridged: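 p53RE-bla HCT-116 cells; compounds 16 h, 37 °C; LiveBLAzer B/G FRET substrate 2 h RT; fluorescence intensity read-out, qHTS format.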
(qHTS replaces the single test concentration by a dilution series.)

A short description of assay [2]: qHTS assay for small molecules that induce genotoxicity in human embryonic kidney cells expressing luciferase-tagged ATAD5 (AID 651632). Further: nearly all actives have a fitted effect of over 15% in size. In short, it runs like this: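 Increased luciferase signal from ATAD5-tagged reporter cells indicates DNA-damage-driven ATAD5 induction. HEK293T cells are treated for 16 hr at 37C before detection with Amplite.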
A short description of assay [3]: qHTS assay for small molecule agonists of the p53 signaling pathway - cell viability (AID 651633; calls by dose curve;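 further: p53RE-bla HCT reporter cells with a stable beta-lactamase p53 reporter; series mostly up to about 83 µM; nearly all actives have a fitted effect of over 30% in size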). In short, it runs like this: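 p53RE-bla cells were treated with compound for 16 hours at 37 C. Cytotoxicity was then measured as CellTiter-Glo luminescence after 30 min at room temperature.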
The nature of assay [4]: qHTS assay for small molecules that induce genotoxicity in human embryonic kidney cells expressing luciferase-tagged ATAD5 - cell viability (AID 651634; calls by dose curve; further: nearly all actives have a fitted effect of over 25% in size). The procedure, abridged: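 Cytotoxicity counterscreen in HEK293T cells bearing an ATAD5-luciferase reporter: live-cell protease activity measured by CellTiter-Fluor fluorescence after 15.5 hr compound exposure.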
The nature of assay [5]: qHTS assay for small molecule disruptors of the mitochondrial membrane potential - cell viability (AID 720634; calls by dose curve;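 further: human HepG2 liver cancer cells; series mostly up to about 83 µM; nearly all actives have a fitted effect of over 20% in size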). In short, it runs like this: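 After overnight attachment at 37 C, HepG2 cells received compound or DMSO vehicle for 1 hr. Viability is then taken from ATP-driven luminescence following a 30 min room-temperature CellTiter-Glo step.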
Assay [6] is described as follows: qHTS assay for small molecule disruptors of the mitochondrial membrane potential (AID 720635). Further: potency means the concentration at half of the fitted maximal effect. In short, it runs like this:
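HepG2 cells exposed to compound 1 hr at 37C, then Mito-MPS dye 30 min. Ratio read of aggregate (540/590 nm) versus monomer (490/535 nm) fluorescence.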

Assay [7] can be described thus: qHTS assay to test for compound auto fluorescence at 535 nm (green) in HepG2 cells (AID 720675).
The nature of assay [8]: qHTS assay to test for compound auto fluorescence at 460 nm (blue) in HEK293 cells (AID 720678). In short, it runs like this: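 After cell attachment (4-5 hr, 37C), compounds were pinned onto HEK293 monolayers in 10% dialyzed FBS medium. The blue channel (405/460 nm) was read following overnight culture. Equivalency was calculated against triamterene.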
Assay [9] can be described thus: qHTS assay to test for compound auto fluorescence at 590 nm (red) in HEK293 cells (AID 720679). In short, it runs like this: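 Plates of HEK293 cells (10% dialyzed FBS) are treated with 23 nL compound or DMSO vehicle after a 4-5 hr attachment period, incubated overnight at 37C, and read for red fluorescence at 540/590nm.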
Assay [10] in a line: qHTS assay to test for compound auto fluorescence at 590 nm (red) in HepG2 cells (AID 720674). In short, it runs like this: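 Seeding: 2,000 HepG2 cells/well, MEM/10% FBS, overnight 37 C. Dosing: compound vs DMSO. Incubation: 1 hr, 37 C, 5% CO2. Read: fluorescence 540 ex/590 em, Rose Bengal sodium as red reference.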

Structures are written as SMILES. Unmarked numbers belong to inactive results. Results filed as inconclusive are left out. Active and inactive are the calls of the source. Unless noted, the call rests on the fitted dose curve; in most records, active means well fitted curve in the direction sought with a large enough effect in the repeat runs; inconclusive means weak or mixed curves; inactive means no such curve, though single readings can be large; an effect the other way counts as inactive or inconclusive.
On the % scale 0 is the no-effect control and ±100 the full control effect.

Consider `FC(F)(F)C(Cl)(Cl)Cl`, for which the Potency entry in assay [1], in assay [2], in assay [3], in assay [4], in assay [5] and in [6] was “inactive” throughout. The call in assay [7], in [8] and in assay [9] was inactive.

In the case of `CC1=CC(=O)CC(C)(C)C1=O`, the Potency entry in assay [1], in assay [2], in assay [3], in [4] and in assay [5] was “inactive” in each case. Also, the call in assay [10], in assay [7], in assay [8] and in assay [9] was inactive.

Consider `OCCN(CCO)c1ccccc1`, for which the Potency entry in [1], in assay [2], in [3], in assay [4] and in assay [5] was “inactive” throughout. Besides, the outcome in [10], in [7], in assay [8] and in assay [9] was inactive.

With `COC(C)CCO` (configuration not stated), the Potency entry in assay [1], in [2], in assay [3] and in assay [4] was “inactive” in each case. The call in assay [10], in assay [7], in assay [8] and in assay [9] was inactive.

Regarding `CCC(=O)O[C@]1(C(=O)SCF)[C@H](C)C[C@H]2[C@@H]3C[C@H](F)C4=CC(=O)C=C[C@]4(C)[C@@]3(F)[C@@H](O)C[C@@]21C`, the Potency result in assay [1], in assay [3], in assay [4] and in [5] was “inactive” each time. For the same molecule, the Potency in assay [6] is 7.17 µM (active). For the same molecule, the fluorescence, relative to Rose Bengal in assay [10] was -0.521% [at 18.6 µM]. For the same molecule, the fluorescence, % of fluorescein control in [7] is 0.0108% [at 18.6 µM]. Also, the fluorescence, % of triamterene in [8] was 0.0153% [at 18.6 µM]. Besides, in assay [9], the fluorescence, % of fluorescent control is -0.0536% [at 18.6 µM].

As to `CC1(C)S[C@@H]2[C@H](NC(=O)C(C(=O)O)c3ccccc3)C(=O)N2[C@H]1C(=O)O` (some centres not stated), the Potency result in assay [1], in assay [2], in assay [3], in assay [4] and in assay [5] was “inactive” throughout. Also, the call in assay [10], in assay [7], in [8] and in [9] was inactive.

Regarding `O=C1C=CC(=O)O1`, the Potency result in assay [1], in assay [2], in assay [3], in [4] and in assay [5] was “inactive” each time. Moreover, the call in [10], in assay [7], in [8] and in [9] was inactive.

For `Cc1ncc(CO)c(CN)c1O`, the Potency entry in assay [1], in [2], in assay [3], in assay [4] and in assay [5] was “inactive” throughout. For the same molecule, the result in assay [10], in [7], in assay [8] and in assay [9] was inactive.

Regarding `O=S(=O)(O)C(F)(F)F`, the Potency result in assay [1], in assay [2], in assay [3], in assay [4] and in assay [5] was “inactive” throughout. Moreover, the outcome in [10], in assay [7], in [8] and in [9] was inactive.

Regarding `O=C(C(Cl)Cl)N1CCOC12CCCCC2`, the Potency result in [1], in assay [2], in [3], in [4] and in assay [5] was “inactive” each time. Besides, the outcome in assay [7], in [8] and in assay [9] was inactive.

`CCOC(=O)NCCC[Si](OCC)(OCC)OCC`: the Potency result in [1], in assay [2], in assay [3], in [4] and in [5] was “inactive” each time. Further, the result in [10], in [7], in assay [8] and in assay [9] was inactive.

Regarding `CCC1(C)NC(=O)NC1=O` (configuration not stated), the Potency result in assay [1], in assay [2], in assay [3], in assay [4] and in assay [5] was “inactive” throughout. Moreover, the molecule was called inactive in [10], in assay [7], in assay [8] and in [9].

Consider `CC(C)Nc1nc(N)nc(Cl)n1`, for which the Potency entry in assay [1], in assay [3], in assay [4], in assay [5] and in [6] was “inactive” each time. The molecule was classed as inactive in assay [10], in assay [7], in [8] and in assay [9].

Take `Cc1c(-c2ccccc2)oc2c(C(=O)OCCN3CCCCC3)cccc2c1=O`: the Potency result in assay [1], in [2], in [3], in [5] and in assay [6] was “inactive” throughout. In assay [7], the fluorescence, % of fluorescein control is 0.273% [at 18.6 µM]. In [8], the fluorescence, % of triamterene was -0.209% [at 18.6 µM]. The fluorescence, % of fluorescent control in assay [9] is 0.0102% [at 18.6 µM].

Consider `C=CCCCCCCCCO`, for which the Potency result in assay [1], in assay [2], in assay [3], in assay [4] and in [5] was “inactive” in each case. Moreover, the molecule was called inactive in assay [10], in assay [7], in assay [8] and in [9].

In the case of `Cc1cc(NS(=O)(=O)c2ccc(N)cc2)nc(C)n1`, the Potency entry in [1], in assay [2], in assay [3], in assay [4] and in assay [5] was “inactive” in each case. The outcome in [10], in [7], in assay [8] and in [9] was inactive.

Take `CCCCCCCCOC(=O)CCCCCCCCC(=O)OCCCCCCCC`: the Potency result in assay [1], in assay [2], in assay [3], in [4] and in assay [5] was “inactive” in each case. Besides, the call in assay [10], in [7], in [8] and in assay [9] was inactive.

As to `CC(CNC1CCCCC1)OC(=O)c1ccccc1` (configuration not stated), the Potency entry in assay [1], in [2], in assay [3], in assay [4] and in assay [5] was “inactive” in each case. Moreover, the fluorescence, % of fluorescein control in assay [7] was 0.0399% [at 18.6 µM]. Besides, the fluorescence, % of triamterene in assay [8] was 0.0231% [at 18.6 µM]. Besides, in assay [9], the fluorescence, % of fluorescent control is 0.178% [at 18.6 µM].

With `CC(C)OC(C)C`, the Potency entry in assay [1], in [2], in assay [3], in assay [4] and in assay [5] was “inactive” throughout. For the same molecule, the molecule was classed as inactive in assay [7], in assay [8] and in [9].

In the case of `C[C@]12CCC(=O)C=C1CC[C@@H]1[C@@H]2CC[C@@]2(C)[C@H]1CC[C@]2(O)C(=O)CO`, the Potency entry in [1], in [2], in assay [3], in assay [4] and in [5] was “inactive” each time. For the same molecule, the outcome in [7], in assay [8] and in assay [9] was inactive.

With `O=C(O)C(=O)Cc1c[nH]c2ccccc12`, the Potency entry in assay [1], in assay [2], in [3], in assay [4] and in assay [5] was “inactive” each time. Further, the result in assay [10], in assay [7], in assay [8] and in assay [9] was inactive.

Take `CCc1nnc(NS(=O)(=O)c2ccc(N)cc2)s1`: the Potency result in [1], in assay [2], in assay [3], in [4] and in assay [5] was “inactive” each time. In addition, the outcome in assay [10], in assay [7], in assay [8] and in assay [9] was inactive.

Take `CCCCOc1cc(C(=O)NCCN(CC)CC)c2ccccc2n1`: the Potency result in assay [1], in assay [2], in [3], in assay [4] and in [5] was “inactive” each time. The fluorescence, relative to Rose Bengal in assay [10] was -0.403% [at 18.6 µM]. Moreover, the fluorescence, % of fluorescein control in [7] was 0.0079% [at 18.6 µM]. The fluorescence, % of triamterene in assay [8] is -0.0164% [at 18.6 µM]. In assay [9], the fluorescence, % of fluorescent control was -0.209% [at 18.6 µM].

As to `Cc1ccsc1C(=CCCN1CCC[C@@H](C(=O)O)C1)c1sccc1C`, the Potency entry in assay [1], in [2], in assay [3], in assay [4] and in assay [5] was “inactive” each time. Also, the molecule was classed as inactive in assay [10], in assay [7], in assay [8] and in [9].

With `C[C@]12C(=O)OC(=O)[C@H]1[C@H]1C=C[C@@H]2C1`, the Potency entry in [1], in [2], in [3], in assay [4] and in assay [5] was “inactive” throughout. The molecule was called inactive in assay [10], in assay [7], in assay [8] and in [9].

Turning to `COc1ccccc1OCC(O)COC(N)=O` (configuration not stated), the Potency result in [1], in assay [2], in assay [3], in assay [4] and in assay [6] was “inactive” in each case. Moreover, the fluorescence, % of fluorescein control in assay [7] is 0.0143% [at 18.6 µM]. In addition, the fluorescence, % of triamterene in [8] is 0.0837% [at 18.6 µM]. In assay [9], the fluorescence, % of fluorescent control is 0.0645% [at 18.6 µM].
